# Compound activity deposited in PubChem by Broad Institute.
# Not all results are given here.
# aSyn 5UTR act: Activators working through SNCA 5'UTR binding (MLPCN); alpha-synuclein 5'UTR reporter, activators screen; activity score, % (tested at 7.5 µM), hits read low; 300,000 compounds, 7.1% hits; AID 1814; in the data active = activity score below about -60%
# Starred values were filed as active, the others as inactive.
SMILES,aSyn 5UTR act
O=C(CC(=O)c1ccccc1O)c1ccc(F)cc1,-75*
Cc1ccc(/C=C2\SC(=S)N(CCCC(=O)Nc3cc(C)on3)C2=O)cc1,58
c1ccc(Cn2c(-c3cncs3)nc3ccccc32)cc1,-92*
COc1ccc(NC(=O)c2scc(S(=O)(=O)C(C)C)c2N)cc1,-193*
Cn1cccc1/C=C1\SC(=Nc2cccc(O)c2)NC1=O,-241*
CCCc1ccc(-c2cc(C(=O)NC3=NCCS3)c3ccccc3n2)cc1,-191*
C=CCNc1nc(-c2ccc(O)c(C(N)=O)c2)cs1,-78*
COc1ccc(CNc2ccc([N+](=O)[O-])cn2)cc1,-137*
c1cnc(SCCCOc2ccc3ccccc3c2)nc1,-68*
COc1cc(C(c2c(C)[nH][nH]c2=O)c2c(C)[nH][nH]c2=O)ccc1OCc1ccc([N+](=O)[O-])cc1,-146*
O=C1CC(c2ccccc2)=NN1c1nc(-c2ccccc2)cs1,-150*
CCCCCCn1c2c(c(=N)c3c1CCC3)CCC2,67
CCCN1CCC(=O)N([C@H](CSc2ccc(OC)cc2)c2ccccc2)CC1,-77*
NC(=O)c1oc2ccccc2c1NC(=O)C1COc2ccccc2O1 (centres undefined),-86*
Cc1ccc(-c2cc3nn(-c4ccccc4)c(N)c3c(=O)o2)cc1,-96*
Fc1ccccc1CSc1nnc(-c2cccs2)o1,-128*
CCCC(=O)c1ccc(N2CCCC2)c(F)c1,-139*
CCCC(=O)NC(=S)Nc1nc(-c2ccc(OC)cc2)cs1,-65*
C/C(=N/NC(=O)c1ccccn1)c1ccc(O)cc1,-90*
CC1(C(=O)OCc2cc(=O)n3cc(Br)ccc3n2)CC1(Cl)Cl (centres undefined),-140*
Cc1ccc(NC(=O)c2ccccc2F)nc1,-88*
COc1ccc(Cc2nc(-c3ccncc3)no2)cc1,-79*
CCOCc1nnc(NC(=O)c2cccc(OC)c2)s1,-96*
O=C(O)c1ccc(N=Nc2c(O)[nH]c3ccc(Br)cc23)cc1,-188*
COC(=O)Cn1ncn2c(cc3oc(C)cc32)c1=O,-118*
SMILES,aSyn 5UTR act
O=C(CSc1nnc2ccccn12)c1ccc(Cl)cc1,-67*
CCC(C)(C)NC(=O)C(c1ccncc1)N(C(=O)c1sc(C)nc1C)c1ccc(C)cc1 (centres undefined),-62*
Cc1ccc(C(=O)Cn2ncsc2=N)cc1,-164*
Clc1nc(CN2CCCCC2)nc2sc3c(c12)CCCC3,-68*
O=C1S/C(=C\C=C\c2ccco2)C(=O)N1c1ccccc1,-217*
N/C(=N\OC(=O)c1ccc2c(c1)OCO2)c1ccc(Cl)cc1,-165*
CCN(CC)Cc1c(NC(=O)c2ccccc2)sc(C)c1C,-87*
CC(=O)Nc1cccc(NC(=O)COc2ccccc2C)c1,-77*
C/C(=N\NC(=O)c1ccco1)c1ccc(NC(=O)c2cccs2)cc1,-106*
N#Cc1cccc(NC(=O)CSc2nnc(-c3n[nH]c4ccccc34)o2)c1,-277*
COC(=O)CCS(=O)(=O)c1nc(-c2ccccc2)cc(C(F)(F)F)n1,-73*
CC(=O)c1ccc(OCc2ccccc2)c(C)c1O,-108*
O=C(N/N=C/c1cn(-c2ccccc2)nc1-c1cc2ccccc2o1)c1ccccc1Br,-115*
COc1cc(/C=N/NC(=O)c2cc(C)oc2C)ccc1OCc1ccccc1,-102*
O=C(NCCc1ccc(F)cc1)c1cccs1,-139*
S=C(Nc1ccc(Br)cc1Cl)N1CCCC1,-91*
CCCOC(=O)/C(=C\C=C\c1ccco1)NC(=O)c1ccccc1,-86*
COc1ccc(-c2cc(C(F)(F)F)nc(S(=O)(=O)CCC(=O)N3CCOCC3)n2)cc1,-76*
N#C/C(=C/c1ccco1)c1nc2ccccc2s1,-282*
Cc1c2ccccc2nc2c(F)c(NC(C)C)c(F)c(F)c12,-106*
Cc1c(C(=O)N2CCOCC2)sc2nc(-c3ccccc3)cn12,-123*
CCOc1ccc(CNC(=O)Nc2ccccc2)cc1,-103*
CCCCCn1cnc2c(sc3nc4c(cc32)CSC(C)(C)C4)c1=O,-130*
CCc1ccc(N(C(=O)c2csnn2)C(C(=O)NC(C)(C)C)c2ccccn2)cc1 (centres undefined),-102*
COc1ccc(CCCC(=O)N/N=C/c2cccc(OC)c2O)cc1C,74
SMILES,aSyn 5UTR act
NC(=O)c1c(NC(=O)c2ccccc2)sc2c1CCc1ccccc1-2,-211*
Cc1ccc(CN2CCN(CC(=O)N/N=C/c3ccccc3F)CC2)cc1,-63*
Cc1nn(-c2ccccc2)c(C)c1Cc1ccc(O)cc1,-117*
Cc1ccc(O)c(N=CC2=C(O)c3ccccc3C2=O)c1,-156*
COC(=O)C[C@](O)(CCCC(C)(C)O)C(=O)O[C@@H]1C(OC)=C[C@]23CCCN2CCc2cc4c(cc2[C@H]13)OCO4,127
O=C(O)c1ccc(/C=C/C(=O)c2ccc3c(c2)OCCCO3)cc1,-135*
CCCCOC(=O)Nc1cccc(C(=O)OCC)c1,-68*
Nc1ccc2nc(NC(=O)C3CCCCC3)sc2c1,-124*
Fc1cccc(CSc2ccc(-c3ccco3)nn2)c1,-176*
COc1ccc(Nc2ncnc3ccccc23)cc1,-152*
Cc1csc(N/N=C/c2ccc([N+](=O)[O-])cc2)n1,-148*
COc1ccc(NC(=S)NC(=O)c2ccc(Br)o2)cc1,-107*
CCOC(=O)Cc1csc(NC(=O)c2cnc3sc(C)cn3c2=O)n1,-112*
O=C(Nc1nc(-c2ccccc2)cs1)C1CCCO1 (centres undefined),-66*
CCCc1cc(C(=O)NCCc2ccccc2)no1,-91*
COc1ccccc1CNS(=O)(=O)c1ccc(-c2cc(C)no2)cc1,80
O=C(Nc1ccc2c(c1)OCO2)c1cnn2cccnc12,-141*
Cc1ccc(O)c(-c2cc(-c3ccccc3[N+](=O)[O-])[nH]n2)c1,-95*
O=C(Nc1ccc(F)cc1F)N1CCCCCC1,-86*
c1ccc(-c2nnc(-c3ccccn3)nn2)nc1,-122*
CCCCC12CN3CCN(CC(C3)/C1=N\NC(=O)c1ccccc1N)C2,-71*
Cc1nc2cc(-c3ccc(F)cc3)[nH]n2c(=O)c1C,-129*
Cc1ccc(/C=C/C(=O)Nc2ccccc2C(N)=O)cc1,-86*
CC(=O)Nc1sc(C)c(C)c1C(=O)OCC(=O)N(CC(C)C)c1c(N)n(Cc2ccccc2)c(=O)[nH]c1=O,77
CCCN1CCC(NC(=S)Nc2ccc([N+](=O)[O-])cc2)CC1,-80*
SMILES,aSyn 5UTR act
Cc1ccc(OCCCCn2cnc3ccccc32)c(C)c1,-88*
Cc1ccc(OCC(=O)Nc2ccccc2[N+](=O)[O-])c(Br)c1,-207*
Nc1nc(NCc2cccs2)nn1-c1ccccc1,-67*
COc1ccc2cc(C(=O)Nc3ccccc3)sc(=O)c2c1OC,-78*
CCOc1ccc(-c2c(=O)n(OCc3ccc([N+](=O)[O-])cc3)c3ccccc3[n+]2[O-])cc1,-178*
COc1ccc(/C=C/c2ccc3cccc(O)c3n2)c(OC)c1OC,-92*
O=C(NCC(O)c1ccccc1)c1ccccc1 (centres undefined),-80*
COc1ccc2cc(-c3cc(C(=O)O)c4ccccc4n3)ccc2c1,78
COc1ccccc1-c1cc(C(=O)N2CCCC2)no1,-133*
CCOc1ccc2nc(NC(=O)CSc3nnc(-c4ccncc4)n3CC3CCCO3)sc2c1 (centres undefined),-76*
O=C(NC(=S)Nc1ccc(F)cc1)C1CCCCC1,-63*
O=C(CSc1nnc(-c2ccco2)o1)c1ccc[nH]1,-158*
CCCn1cccc(C(=O)Nc2ccc(OC)cc2)c1=O,-82*
